Measured values from the supplement of paper PMC11732987, “Enantioselective OTUD7B fragment discovery through chemoproteomics screening and high-throughput optimisation” (Communications Chemistry, 2025).

How the values were obtained:
Assay in all cases: log2 ratio of Biotin-Ahx-Ub-VS probe labelling (fragment/DMSO); higher = less target engagement (more negative = stronger competition), active = hit call of the paper (q ≤ 0.05, log2 ratio ≤ -1)
Details in all cases: compound concentration: 200 uM; treatment time: 3 h
[1] = biological target: USP34 (UniProt Q70CQ2)
Sequence of USP34 (Q70CQ2 whole entry, the tested form may be a part): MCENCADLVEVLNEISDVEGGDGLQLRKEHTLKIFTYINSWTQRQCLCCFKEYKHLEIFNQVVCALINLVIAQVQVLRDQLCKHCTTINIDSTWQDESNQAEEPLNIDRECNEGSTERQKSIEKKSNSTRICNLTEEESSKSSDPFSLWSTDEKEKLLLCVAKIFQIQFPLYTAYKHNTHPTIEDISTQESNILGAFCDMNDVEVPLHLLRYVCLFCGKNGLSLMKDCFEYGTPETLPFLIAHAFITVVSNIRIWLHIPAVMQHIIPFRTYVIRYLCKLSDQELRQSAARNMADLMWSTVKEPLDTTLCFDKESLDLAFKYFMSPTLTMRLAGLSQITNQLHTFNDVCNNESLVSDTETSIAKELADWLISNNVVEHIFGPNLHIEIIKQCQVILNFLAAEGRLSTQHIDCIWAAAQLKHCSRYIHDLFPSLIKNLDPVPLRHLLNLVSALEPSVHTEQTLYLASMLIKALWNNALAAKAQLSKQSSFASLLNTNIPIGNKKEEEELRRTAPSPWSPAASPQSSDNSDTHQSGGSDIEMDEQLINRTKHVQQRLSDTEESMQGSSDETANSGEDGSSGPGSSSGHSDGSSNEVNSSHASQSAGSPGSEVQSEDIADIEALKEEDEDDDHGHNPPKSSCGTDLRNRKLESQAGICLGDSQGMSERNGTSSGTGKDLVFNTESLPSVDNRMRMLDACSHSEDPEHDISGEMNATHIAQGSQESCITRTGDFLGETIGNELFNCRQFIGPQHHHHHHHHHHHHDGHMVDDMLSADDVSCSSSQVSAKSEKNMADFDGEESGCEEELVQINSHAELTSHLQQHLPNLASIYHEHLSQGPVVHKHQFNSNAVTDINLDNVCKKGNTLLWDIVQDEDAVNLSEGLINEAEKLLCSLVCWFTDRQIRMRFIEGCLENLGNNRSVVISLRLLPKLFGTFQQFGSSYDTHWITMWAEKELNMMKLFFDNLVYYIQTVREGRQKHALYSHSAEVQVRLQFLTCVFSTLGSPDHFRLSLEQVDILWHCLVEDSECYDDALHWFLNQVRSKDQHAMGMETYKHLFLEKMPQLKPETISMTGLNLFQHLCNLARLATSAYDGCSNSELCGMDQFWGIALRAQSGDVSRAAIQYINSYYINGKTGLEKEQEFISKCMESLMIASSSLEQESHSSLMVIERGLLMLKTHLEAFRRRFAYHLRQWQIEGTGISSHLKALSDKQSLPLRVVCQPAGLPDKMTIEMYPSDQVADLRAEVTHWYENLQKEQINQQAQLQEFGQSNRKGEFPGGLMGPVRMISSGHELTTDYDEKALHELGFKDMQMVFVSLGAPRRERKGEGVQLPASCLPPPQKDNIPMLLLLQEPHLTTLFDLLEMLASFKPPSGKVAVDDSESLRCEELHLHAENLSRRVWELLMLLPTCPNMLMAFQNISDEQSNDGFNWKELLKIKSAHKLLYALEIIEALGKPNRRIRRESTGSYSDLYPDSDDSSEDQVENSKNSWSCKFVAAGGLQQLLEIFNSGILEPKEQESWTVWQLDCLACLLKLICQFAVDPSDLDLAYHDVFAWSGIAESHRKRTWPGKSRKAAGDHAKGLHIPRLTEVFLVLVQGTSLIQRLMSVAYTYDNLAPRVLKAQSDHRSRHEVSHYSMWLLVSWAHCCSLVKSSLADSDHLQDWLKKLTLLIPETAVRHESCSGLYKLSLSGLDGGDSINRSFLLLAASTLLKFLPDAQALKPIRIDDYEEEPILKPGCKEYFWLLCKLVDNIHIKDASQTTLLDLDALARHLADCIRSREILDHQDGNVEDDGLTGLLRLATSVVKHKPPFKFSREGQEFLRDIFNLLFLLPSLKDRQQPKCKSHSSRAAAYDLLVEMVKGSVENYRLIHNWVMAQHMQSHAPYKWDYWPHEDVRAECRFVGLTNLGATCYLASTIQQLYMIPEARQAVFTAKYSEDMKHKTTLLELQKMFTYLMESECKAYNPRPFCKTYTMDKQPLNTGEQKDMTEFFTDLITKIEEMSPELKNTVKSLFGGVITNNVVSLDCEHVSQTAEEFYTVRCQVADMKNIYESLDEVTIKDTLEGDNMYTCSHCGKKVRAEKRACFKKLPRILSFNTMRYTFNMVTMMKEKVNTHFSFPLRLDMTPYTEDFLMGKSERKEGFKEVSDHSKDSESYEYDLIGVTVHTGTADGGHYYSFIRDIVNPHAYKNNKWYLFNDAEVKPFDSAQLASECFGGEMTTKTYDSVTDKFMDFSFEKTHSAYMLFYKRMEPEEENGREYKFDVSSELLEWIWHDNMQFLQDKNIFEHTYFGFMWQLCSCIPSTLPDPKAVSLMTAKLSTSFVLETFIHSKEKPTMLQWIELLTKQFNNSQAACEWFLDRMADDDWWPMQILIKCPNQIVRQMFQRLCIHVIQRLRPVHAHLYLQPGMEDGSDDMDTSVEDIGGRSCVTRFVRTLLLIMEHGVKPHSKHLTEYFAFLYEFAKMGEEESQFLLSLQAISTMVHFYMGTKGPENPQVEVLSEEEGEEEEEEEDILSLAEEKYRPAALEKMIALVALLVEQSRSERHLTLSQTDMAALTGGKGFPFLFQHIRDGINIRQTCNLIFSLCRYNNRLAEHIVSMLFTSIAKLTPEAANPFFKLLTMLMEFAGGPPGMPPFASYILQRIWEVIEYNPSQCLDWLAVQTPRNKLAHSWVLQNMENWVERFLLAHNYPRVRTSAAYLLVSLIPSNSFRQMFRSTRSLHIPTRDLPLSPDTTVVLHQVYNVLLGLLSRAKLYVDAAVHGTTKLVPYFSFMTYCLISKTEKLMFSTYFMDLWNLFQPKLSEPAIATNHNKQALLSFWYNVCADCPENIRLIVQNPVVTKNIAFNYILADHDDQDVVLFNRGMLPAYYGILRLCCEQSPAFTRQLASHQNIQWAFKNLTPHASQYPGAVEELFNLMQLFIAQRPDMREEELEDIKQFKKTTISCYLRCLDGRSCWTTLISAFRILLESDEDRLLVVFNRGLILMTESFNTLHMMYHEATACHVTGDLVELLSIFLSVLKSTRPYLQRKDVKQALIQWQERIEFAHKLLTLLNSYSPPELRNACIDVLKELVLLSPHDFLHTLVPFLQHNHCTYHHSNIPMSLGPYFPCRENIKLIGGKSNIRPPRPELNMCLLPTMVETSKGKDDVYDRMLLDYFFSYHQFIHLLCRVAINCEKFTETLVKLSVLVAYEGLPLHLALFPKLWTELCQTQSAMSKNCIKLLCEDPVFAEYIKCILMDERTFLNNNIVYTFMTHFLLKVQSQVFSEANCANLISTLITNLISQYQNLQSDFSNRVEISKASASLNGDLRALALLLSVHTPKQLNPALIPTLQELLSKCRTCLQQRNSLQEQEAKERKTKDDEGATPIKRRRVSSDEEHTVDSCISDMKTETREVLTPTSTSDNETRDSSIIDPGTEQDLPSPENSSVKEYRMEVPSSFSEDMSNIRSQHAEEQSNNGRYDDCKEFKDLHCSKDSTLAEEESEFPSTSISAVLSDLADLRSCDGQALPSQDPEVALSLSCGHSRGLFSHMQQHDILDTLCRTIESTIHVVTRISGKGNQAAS
In short: (§1)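 Labelling with Biotin-Ahx-Ub-VS (0.5 µM final, 1 h) followed a 3 h triplicate treatment of HEK293T lysate (495 µg per sample, Tris/CHAPS/IGEPAL buffer with protease inhibitors) with fragment at 200 µM or vehicle. Labelled DUBs were NeutrAvidin-enriched, digested with LysC and trypsin, and run by diaPASEF LC-MS/MS. The values, average log2 fragment/vehicle ratios by unpaired t-test, come from global-median-normalised Spectronaut label-free quantities. Proteins with ≥2 unique peptides were used.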

[2] = biological target: T1, USP36 (UniProt Q9P275)
T1 sequence (whole entry): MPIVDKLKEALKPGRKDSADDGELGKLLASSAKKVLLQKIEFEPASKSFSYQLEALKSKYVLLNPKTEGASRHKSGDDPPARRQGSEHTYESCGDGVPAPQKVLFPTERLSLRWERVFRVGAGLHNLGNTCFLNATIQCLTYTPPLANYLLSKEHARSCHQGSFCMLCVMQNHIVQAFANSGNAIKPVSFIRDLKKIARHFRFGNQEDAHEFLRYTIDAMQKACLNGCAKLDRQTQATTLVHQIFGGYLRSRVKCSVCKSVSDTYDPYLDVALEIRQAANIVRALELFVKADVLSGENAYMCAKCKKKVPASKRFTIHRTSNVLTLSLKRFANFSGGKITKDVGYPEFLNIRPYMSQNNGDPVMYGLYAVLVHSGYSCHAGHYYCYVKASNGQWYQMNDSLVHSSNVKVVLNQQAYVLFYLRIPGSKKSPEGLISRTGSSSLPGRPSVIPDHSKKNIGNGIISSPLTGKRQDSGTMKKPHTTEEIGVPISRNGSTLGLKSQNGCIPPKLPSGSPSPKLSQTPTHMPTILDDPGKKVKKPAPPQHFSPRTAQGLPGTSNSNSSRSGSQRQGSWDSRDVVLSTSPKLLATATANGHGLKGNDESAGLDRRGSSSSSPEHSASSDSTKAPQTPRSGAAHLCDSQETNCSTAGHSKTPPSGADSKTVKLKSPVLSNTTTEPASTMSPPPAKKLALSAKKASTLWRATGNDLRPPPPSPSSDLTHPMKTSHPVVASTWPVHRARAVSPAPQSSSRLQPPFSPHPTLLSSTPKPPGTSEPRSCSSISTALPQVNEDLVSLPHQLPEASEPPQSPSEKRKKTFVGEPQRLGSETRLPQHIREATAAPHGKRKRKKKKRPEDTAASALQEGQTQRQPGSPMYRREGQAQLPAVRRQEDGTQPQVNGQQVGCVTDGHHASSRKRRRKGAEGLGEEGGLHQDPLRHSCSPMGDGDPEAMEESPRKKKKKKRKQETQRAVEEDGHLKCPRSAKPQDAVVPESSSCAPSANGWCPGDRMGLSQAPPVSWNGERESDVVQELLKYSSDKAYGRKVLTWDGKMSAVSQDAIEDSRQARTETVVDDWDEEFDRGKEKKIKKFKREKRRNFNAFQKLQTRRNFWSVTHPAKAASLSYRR
In short: as §1

[3] = biological target: T2, USP38 (UniProt Q8NB14)
T2 sequence (whole entry): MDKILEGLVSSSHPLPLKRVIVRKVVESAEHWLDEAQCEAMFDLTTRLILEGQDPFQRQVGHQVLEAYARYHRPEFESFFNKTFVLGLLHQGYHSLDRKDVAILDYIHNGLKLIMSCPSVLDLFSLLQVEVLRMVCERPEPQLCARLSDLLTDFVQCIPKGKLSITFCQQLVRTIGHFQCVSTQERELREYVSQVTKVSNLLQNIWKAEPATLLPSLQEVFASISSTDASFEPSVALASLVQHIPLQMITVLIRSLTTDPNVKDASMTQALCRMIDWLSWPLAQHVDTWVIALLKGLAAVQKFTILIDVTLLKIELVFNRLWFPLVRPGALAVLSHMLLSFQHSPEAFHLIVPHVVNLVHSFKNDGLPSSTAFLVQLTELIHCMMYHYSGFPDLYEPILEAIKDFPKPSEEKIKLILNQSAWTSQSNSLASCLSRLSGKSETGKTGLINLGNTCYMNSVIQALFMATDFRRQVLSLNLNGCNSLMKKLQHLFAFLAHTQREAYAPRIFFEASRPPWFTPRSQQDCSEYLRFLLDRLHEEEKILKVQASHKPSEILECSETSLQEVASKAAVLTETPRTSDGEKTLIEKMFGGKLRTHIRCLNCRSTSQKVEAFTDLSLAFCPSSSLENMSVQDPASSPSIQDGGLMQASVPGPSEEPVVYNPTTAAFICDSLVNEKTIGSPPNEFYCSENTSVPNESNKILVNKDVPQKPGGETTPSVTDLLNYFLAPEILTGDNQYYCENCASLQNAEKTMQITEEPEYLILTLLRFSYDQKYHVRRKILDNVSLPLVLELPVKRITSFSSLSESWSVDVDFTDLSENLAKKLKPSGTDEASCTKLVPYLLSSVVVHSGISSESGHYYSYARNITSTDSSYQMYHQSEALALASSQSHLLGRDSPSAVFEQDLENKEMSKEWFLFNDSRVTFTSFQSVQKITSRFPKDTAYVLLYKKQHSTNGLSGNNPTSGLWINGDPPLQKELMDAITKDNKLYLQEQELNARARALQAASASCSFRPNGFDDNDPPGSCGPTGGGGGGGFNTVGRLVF
In short: as §1

[4] = biological target: T3, USP39 (UniProt Q53GS9)
T3 sequence (whole entry): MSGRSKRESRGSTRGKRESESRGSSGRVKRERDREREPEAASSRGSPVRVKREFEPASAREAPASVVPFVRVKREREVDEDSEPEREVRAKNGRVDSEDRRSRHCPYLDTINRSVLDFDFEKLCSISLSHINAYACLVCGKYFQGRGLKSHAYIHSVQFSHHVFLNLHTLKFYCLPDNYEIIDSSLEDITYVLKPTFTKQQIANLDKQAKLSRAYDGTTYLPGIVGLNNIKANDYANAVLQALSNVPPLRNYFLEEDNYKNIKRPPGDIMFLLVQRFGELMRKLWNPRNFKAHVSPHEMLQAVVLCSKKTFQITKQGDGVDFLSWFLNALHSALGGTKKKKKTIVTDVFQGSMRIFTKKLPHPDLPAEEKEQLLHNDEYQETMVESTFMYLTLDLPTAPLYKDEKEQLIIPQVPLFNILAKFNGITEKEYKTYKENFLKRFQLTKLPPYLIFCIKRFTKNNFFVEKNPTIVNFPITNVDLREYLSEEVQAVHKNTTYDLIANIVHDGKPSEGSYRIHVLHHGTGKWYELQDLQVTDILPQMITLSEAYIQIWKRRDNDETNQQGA
In short: as §1

[5] = biological target: T4, USP4 (UniProt Q13107)
T4 sequence (whole entry): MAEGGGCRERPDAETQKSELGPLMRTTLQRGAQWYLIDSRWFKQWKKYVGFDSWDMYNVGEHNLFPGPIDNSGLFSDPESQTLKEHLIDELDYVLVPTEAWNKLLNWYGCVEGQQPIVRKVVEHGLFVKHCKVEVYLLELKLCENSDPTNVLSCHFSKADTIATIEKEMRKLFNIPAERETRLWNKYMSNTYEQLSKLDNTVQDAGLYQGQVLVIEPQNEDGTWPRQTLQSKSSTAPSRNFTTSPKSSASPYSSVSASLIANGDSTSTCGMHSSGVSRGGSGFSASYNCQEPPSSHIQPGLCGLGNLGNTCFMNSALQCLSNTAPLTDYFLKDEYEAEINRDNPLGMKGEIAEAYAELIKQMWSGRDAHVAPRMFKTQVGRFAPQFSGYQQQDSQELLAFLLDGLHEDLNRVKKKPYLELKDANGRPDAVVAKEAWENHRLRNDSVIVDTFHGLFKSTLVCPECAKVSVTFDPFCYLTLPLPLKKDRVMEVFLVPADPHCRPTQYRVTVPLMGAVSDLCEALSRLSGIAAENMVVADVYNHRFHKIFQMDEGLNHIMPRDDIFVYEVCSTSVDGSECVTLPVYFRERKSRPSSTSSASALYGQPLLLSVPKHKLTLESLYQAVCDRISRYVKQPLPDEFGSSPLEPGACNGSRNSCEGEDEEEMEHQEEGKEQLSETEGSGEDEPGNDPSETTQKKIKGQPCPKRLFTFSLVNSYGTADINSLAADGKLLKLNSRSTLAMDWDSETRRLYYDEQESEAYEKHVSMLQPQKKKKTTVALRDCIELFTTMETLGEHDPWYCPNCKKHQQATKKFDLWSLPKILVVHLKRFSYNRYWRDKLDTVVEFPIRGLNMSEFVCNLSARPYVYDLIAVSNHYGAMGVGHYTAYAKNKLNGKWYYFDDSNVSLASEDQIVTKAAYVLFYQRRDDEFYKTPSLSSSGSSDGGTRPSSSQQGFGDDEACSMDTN
In short: as §1

Measured: log2 ratio of Biotin-Ahx-Ub-VS probe labelling

O=C(CCl)N[C@H]1CCS(=O)(=O)c2ccccc21
inactive: [1] -0.277 | [2] -0.115 | [3] -0.13 | [4] -0.176 | [5] -0.212
